TDP1 cell noCPT: qHTS for Inhibitors of human tyrosyl-DNA phosphodiesterase 1 (TDP1): qHTS in cells in absence of CPT; DT40 Tdp1-/- hTDP1 cells, no CPT, ATP luminescence, 48 h; Potency, µM (doses to about 46.2 µM), for inactives: at the highest dose activity change, negative = growth inhibition, actives largely listed as inhibitors; hit rate 15% among 420,000; AID 686978, 2013; further: potency means the concentration at half of the fitted maximal effect; nearly all actives have a fitted effect of over 55% in size
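Seeded 400 DT40-hTDP1 cells/well (vehicle DMSO, no 20 nM CPT); pinned compounds; ≥48 hr at 37 °C; CellTiter-Glo luminescence as viability measure.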
IL-1B inflam inh: inflammasome signaling inhibition, IL-1 beta readout; AID 743279; activity change, % at 57.5 µM; hit rate 4.7% among 360,000; THP-1 LPS/ATP IL-1B secretion, AlphaLISA, 16 h; hits give low values; in the data active means activity change below about -50%; inconclusive means mostly about -30% to -49%
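Secreted IL-1B measured by AlphaLISA bead assay after 16 h compound exposure of THP-1 cells; compounds (final up to 57.5 uM) added 1 h before LPS (250 ng/mL) and ATP (1.25 mM) stimulation; lower signal means less secretion.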
HT1080-NT tox: kills 2HG-producing HT-1080-NT fibrosarcoma cells | HT-1080-NT fibrosarcoma viability, CellTiter-Glo ATP luminescence, 48 h | Potency, µM (series often up to 46.1 µM), for the others: top-dose activity, negative = less viability, actives largely listed as cytotoxic | hit rate 1.6% among 360,000 | AID 686970;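 further: NT is the 2HG producing partner of a matched IDH1 knockdown line; potency means the concentration at half of the fitted maximal effect; 0% = DMSO-treated cells and -100% = media-only wells without cells; nearly all actives have a fitted effect of over 55% in size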
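Toxicity toward the 2HG-producing NT line was scored as %Activity, normalised to DMSO and no-cell wells, from CellTiter-Glo luminescence after 48 hours' treatment.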
TDP1 cell CPT: growth inhibition of DT40 Tdp1-/-;hTDP1 cells with camptothecin (screen for TDP1 inhibitors). hit rate 12% among 420,000. chicken DT40 Tdp1-/-;hTDP1 cells + 20 nM CPT, ATP luminescence, 48 h. Potency, µM (highest dose often 46.2 µM), inactives show at the highest dose activity change, negative = growth inhibition, usual class: inhibitors; further: potency means the concentration at half of the fitted maximal effect; nearly all actives have a fitted effect of over 55% in size
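Chicken DT40 Tdp1-/- cells stably complemented with human TDP1 were seeded at 400 cells/well in medium containing 20 nM camptothecin, exposed to pin-transferred compounds, and grown at 37 °C for at least 48 hr. Viability was read as ATP luminescence.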
HT1080 IDH1KD tx: HT-1080 IDH1 knockdown cell toxicity (counter line); HT-1080 IDH1 knockdown viability, ATP luminescence, 48 h; Potency, µM (doses to about 46.1 µM), inactives show top-dose activity, negative = toxicity, hits mostly cytotoxic; hit rate 2% among 360,000; AID 686971;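 further: potency means the concentration at half of the fitted maximal effect; 0% = DMSO wells and -100% = cell-free medium wells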
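IDH1KD HT-1080 cells, 750/well, RPMI + 5% FBS; compound pinned after 2 h settling; 48 h, 37 °C; CellTiter-Glo luminescence; % activity normalised to DMSO and no-cell wells; curves fitted, classed by r2 and efficacy.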
Numbers without * were called inactive; ? = inconclusive; · = no result given; [ ] = dose if it differs, or a comment. The list is not random: actives were taken first. Their share in the collection is about 19%. Unless noted, the call rests on the fitted dose curve; in most records, active means well fitted curve in the direction sought with a large enough effect; inconclusive means small, poorly fitted or top-dose-only effect, or another doubt; inactive means no such curve, though single readings can be large; an effect the other way counts as inactive or inconclusive. Unless noted, on the % scale 0 is the no-effect control and ±100 the full control effect.

SMILES | TDP1 cell noCPT | IL-1B inflam inh | HT1080-NT tox | TDP1 cell CPT | HT1080 IDH1KD tx
N#Cc1c(NC(=S)NC(=O)c2ccccc2)sc2c1CCCC2 | ? | 2 | 8% | ? | 2%
Cc1cc(C)c([N+](=O)[O-])cc1NC(=O)CCSc1ccccc1Cl | 15µM* | 8 | -4% | ? | -1%
Cc1ccc(C2=C(O)C(=O)C(c3ccc(C)cc3)=C(O)C2=O)cc1 | 12µM* | 25 | 0% | ? | 0%
Cc1cc(C)cc(NC(=O)C(=O)NCC(c2cccnc2)N2CCN(c3ccccc3)CC2)c1 (stereo not given) | 16µM* | · | · | 21µM* | ·
CCCC(O)(c1ccc(CC)cc1)C(CN1CCOCC1)c1ccccc1 (stereo not given) | 18µM* | ? | 33µM* | 16µM* | 21µM*
NS(=O)(=O)c1ccc(CCNC(=O)CN2CCC(Cc3ccccc3)CC2)cc1 | 16µM* | -11 | -13% | ? | ?
O=C(N1CCN(Cc2ccc3c(c2)OCO3)CC1)C12CC3CC(CC(C3)C1)C2 | ? | -85* | 5% | ? | -3%
CCOc1ccc(N2C(=O)C(c3ccccc3)=C(c3nc4ccccc4s3)C2NC(C)=O)cc1 (stereo not given) | 16µM* | -19 | 2% | ? | -8%
N#CC1=C(S)N(c2ccc(F)cc2)C2(CCCCC2)NC1=O | -25% | 9 | 25% | ? | 8%
O=C(Nc1ccc(Cl)cn1)c1cccc2ccccc12 | 5.8µM* | 0 | ? | 5.2µM* | 12µM*
Cc1ccc(S(=O)(=O)N2CCC[C@H]2C(=O)NC2CCCCC2)cc1 | ? | 10 | -2% | ? | 5%
CC1CC(C)CN(C(=O)COC(=O)c2ccc(S(=O)(=O)N(C)c3ccccc3)cc2)C1 (stereo not given) | ? | 39 | -3% | -26% | 0%
N#Cc1c(N)nc2c(c1-c1ccc(F)cc1)c(=O)nc1sccn12 | 2.6µM* | 51 | -17% | 6% | 0%
COc1ccc(CN2CC(C(=O)N3CC(C)CC(C)C3)CC2=O)cc1 (stereo not given) | 17% | 15 | 3% | -2% | 0%
CC(C)(C)NC(=O)c1ccc(COc2ccc(Cl)cc2Cl)o1 | ? | -69* | ? | 6% | -21%
COc1ccc(S(=O)(=O)NCCc2csc3nc(-c4ccc(OC)c(OC)c4)nn23)cc1C | 16µM* | · | · | ? | ·
COc1ccc2[nH]c(=O)c(CN(Cc3cccs3)S(=O)(=O)c3cccc4nsnc34)cc2c1 | 10µM* | -18 | -1% | -112% | 7%
CC1C(c2ccccc2)=NNc2nc3c(c(=O)n(C)c(=O)n3C)n21 (stereo not given) | 12µM* | 26 | 10% | ? | 8%
COc1ccc(-c2csc(C)n2)cc1 | -16% | 0 | 21% | -9% | 7%
Cc1nnsc1C(=O)NCC1Cc2cccc(-c3ncccn3)c2O1 (stereo not given) | 0% | · | · | 20%[9.04 µM] | ·
COCCn1c(=O)c(-c2ccccc2)nc2cnc(Nc3cccc(OC)c3)nc21 | 3% | · | · | -6% | ·
COc1ccc(C2C3=C(CC(C)(C)CC3=O)Oc3ncn(Cc4ccccc4)c(=N)c32)cc1 (stereo not given) | -49% | -55* | ? | ? | ?
COc1ccc2c(c1)c1c(c(=O)n(-c3ccc(OC)c(OC)c3)c(=O)n1Cc1ccc(C)cc1)n2C | -14% | · | · | -25% | ·
COc1cccc(CNC(=O)[C@@H]2CCCN2C(=O)[C@@H]2CCCN2C(=O)c2cccc3ccccc23)c1 | ? | 0 | 3% | ? | -1%
Cc1cccc(-n2c(SCC(=O)Nc3ccccc3C)nc3c(oc4ccccc43)c2=O)c1 | 5.2µM* | · | · | 7.3µM* | ·
SMILES | TDP1 cell noCPT | IL-1B inflam inh | HT1080-NT tox | TDP1 cell CPT | HT1080 IDH1KD tx
CN(C)CCn1cnc2c(c1=N)C(c1ccccc1)c1ccc3ccccc3c1O2 (stereo not given) | ? | -57* | -29% | 18µM* | -16%
Clc1ccccc1CSc1nc(NCCc2ccccc2)c2ccccc2n1 | 13µM* | · | · | ? | ·
CCCCNC(=O)c1c(N)[nH]c(C(=O)c2ccccc2)c1-c1ccc(Cl)cc1 | -15% | 3 | 10% | 2% | 2%
CCN1CCc2c(sc(N)c2C(N)=O)C1 | 23µM* | -2 | -7% | ? | -2%
C[n+]1ccnc2ccccc21 | 4µM* | · | · | 1.4µM* | ·
C(=N\NC1=Nc2cccc3cccc1c23)/c1ccccn1 | 9.2µM* | 111 | -20% | 8.2µM* | ?
NC(=O)[C@@H]1CC2(CC(c3cccc(NC(=O)CC(c4ccccc4)c4ccccc4)c3)=NO2)CN1C(=O)COc1ccc(Cl)cc1 (stereo not given in full) | ? | ? | -22% | 18µM* | -9%
CC(C)N(CCCNC(=O)Cn1c(=O)c2cccn2c2ccccc21)Cc1ccccc1 | -16% | -1 | 3% | 18µM* | 7%
O=C(CCc1nnc(Cc2c[nH]c3ccccc23)o1)NCCC1CCCCO1 (stereo not given) | 4% | -14 | 0% | -12% | -1%
CCOC(=O)N1CCC(NC(=O)c2cccc3c2C(=O)N(c2ccc(OC)cc2)C3)CC1 | ? | 0 | -1% | 15µM* | -7%
[C-]#[N+]c1cc(-c2ccncc2)c(C)[nH]c1=O | 2%[92.5 µM] | · | · | 7%[92.5 µM] | ·
CCCC12CN3CC(C)(CN(C1)C3c1ccc(OC(C)C)cc1)C2=O (stereo not given) | ? | 8 | 0% | -30% | 1%
O=C(CSc1nnc(SCc2ccccc2)s1)N/N=C/c1c[nH]c2ccccc12 | -18% | 52 | -1% | 2% | -17%
COc1ccc(S(=O)(=O)N(CCCN2CCCC2=O)Cc2cc3cc(C)c(C)cc3[nH]c2=O)cc1 | ? | -73* | 0% | ? | 5%
NS(=O)(=O)c1ccc(NC(=O)/C=C/c2ccc(S(=O)(=O)NCc3ccco3)cc2)cc1 | ? | -52* | -22% | -26% | -28%
CNC(=O)C(=O)NCC(c1cccs1)S(=O)(=O)c1ccc(C)cc1 (stereo not given) | 14% | 9 | -3% | -21% | 5%
CCc1ccc(N2CC(C(=O)Nc3ccc4c(c3)OCCO4)CC2=O)cc1 (stereo not given) | -13% | -5 | 18% | -1% | 12%
COc1cc(CCC(=O)OCC(=O)N2CCc3ccccc32)cc(OC)c1OC | 4% | 0 | 2% | 0% | 5%
CCN(C(=O)Nc1cccc(Cl)c1)c1ccccc1 | -17% | -8 | 0% | -8% | 13%
CC12CCC(=O)N1C(C(=O)N1CCN(S(=O)(=O)c3ccc(Br)cc3Cl)CC1)CS2 (stereo not given) | ? | ? | -10% | ? | -8%
